Assay outcomes as filed in PubChem.
Only some compounds are listed: those with a hit (about 3.9% of all), similar ones and a draw of the others.
PLK1 PBD inh: inhibitors of human PLK1 polo-box domain binding; Plk1 PBD binding of FITC phosphopeptide, fluorescence polarization; Potency, µM, most hits filed as inhibitors; hit rate 2.8% among 360,000; further: series mostly up to about 57 µM; nearly all actives have a fitted effect of over 65% in size
BRCA1 expr act: increases BRCA1 expression; hit rate 1.1% among 380,000; Potency, µM (top dose mostly 46.1 µM), actives largely listed as activators; MCF7-BRCA1-FFLuc reporter, luminescence, 48 h; response scale: scaled: vehicle 0%, 10 µM genistein 100%; AID 624202; further: nearly all actives have a fitted effect of over 80% in size
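Luminescence from a BRCA1-driven firefly luciferase in MCF7 cells was read after 48 h compound exposure at 37 C. Data normalized against DMSO and a 10microM genistein activation control, then curve-fitted across the titration.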
Tb PFK block: inhibitors of T. brucei phosphofructokinase. Potency, µM (highest dose often 57.5 µM), most hits filed as inhibitors. hit rate 0.17% among 330,000. T. brucei PFK, ADP-Glo luminescence. O15648; further: nearly all actives have a fitted effect of over 60% in size
Target sequence (O15648 whole entry, looked up): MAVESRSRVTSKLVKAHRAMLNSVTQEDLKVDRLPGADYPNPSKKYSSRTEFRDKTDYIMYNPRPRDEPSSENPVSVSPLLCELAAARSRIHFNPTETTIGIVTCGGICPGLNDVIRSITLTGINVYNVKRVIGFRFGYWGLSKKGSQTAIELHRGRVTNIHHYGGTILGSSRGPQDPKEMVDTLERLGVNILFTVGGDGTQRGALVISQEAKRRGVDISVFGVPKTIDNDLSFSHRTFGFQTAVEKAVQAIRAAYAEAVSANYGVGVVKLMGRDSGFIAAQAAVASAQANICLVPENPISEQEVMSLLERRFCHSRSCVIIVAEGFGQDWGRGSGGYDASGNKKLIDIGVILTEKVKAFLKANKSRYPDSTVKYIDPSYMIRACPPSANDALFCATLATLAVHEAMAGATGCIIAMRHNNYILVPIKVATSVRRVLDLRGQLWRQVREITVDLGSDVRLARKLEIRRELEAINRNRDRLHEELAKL
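ADP-Glo luminescence quantified ADP after 45 min at room temperature, with 1.25 nM T. brucei PFK, 0.1 mM ATP and 0.5 mM fructose-6-phosphate in pH 8.0 TEA buffer. qHTS titrations up to 57 µM; curves classified by quality.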
VDR inhibitor: blocks the human vitamin D receptor; P11473; VDR-SRC2-3 peptide fluorescence polarization, 2 h; Potency, µM, usual class: inhibitors; hit rate 0.93% among 400,000
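Fluorescence polarization assay measuring small-molecule disruption of VDR binding to the coregulator peptide SRC2-3. Compounds were pin-transferred (23 nl) into the reagent mix and incubated 2 h at room temperature before reading.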
Hits are given with their value; - = inactive; ? = inconclusive; . = no result shown. The call rests on the fitted dose curve; in most records, active means well fitted curve in the direction sought with a large enough effect; inconclusive means small, poorly fitted or top-dose-only effect, or another doubt; inactive means no such curve, though single readings can be large; an effect the other way counts as inactive or inconclusive.

SMILES | PLK1 PBD inh | BRCA1 expr act | Tb PFK block | VDR inhibitor
Cc1ccc(N/N=C/C=C/c2ccco2)cc1 | - | 7.9µM | . | -
COP(=S)(OC)Oc1ccc([N+](=O)[O-])c(C)c1 | . | . | . | 22µM
Cc1cc(C)cc(OCCOc2cccc(C=C3C(=O)NC(=O)NC3=O)c2)c1 | 6µM | - | - | ?
CCOP(=O)(CCP(=O)(OCC)OCC)OCC.C[CH2][Sn]([Cl])([Cl])[CH2]C | 8.4µM | - | . | ?
CCN1C(=O)NC(=O)/C(=C/c2cc(C)n(-c3sc(C)c(C)c3C#N)c2C)C1=O | 2.1µM | - | ? | ?
Cc1cccc(OCC(=O)N2CCN(Cc3ccc([N+](=O)[O-])cc3)CC2)c1 | - | - | - | -
COc1ccc(-n2nc(C(=O)NCC(=O)N3CCC4(CC3)OCCO4)c3ccccc3c2=O)cc1 | - | ? | - | -
CCOC(=O)c1c(-n2c(C)cc(C=C3C(=O)NC(=S)NC3=O)c2C)sc2c1CCCC2 | 0.3µM | - | - | ?
COc1cc(C2c3cc4c(cc3C(O)C3COC(=O)C23)OCO4)cc(OC)c1O (centres undefined) | . | . | . | -
O=Nc1c(-c2ccccc2)n(O)[n+]([O-])c1-c1ccccc1 | ? | - | . | .
C=C(C)[C@]12C[C@@H](C)[C@@]34O[C@](Cc5ccccc5)(O[C@@H]1[C@@H]3C=C(COC(=O)Cc1ccc(O)c(OC)c1)C[C@]1(O)C(=O)C(C)=C[C@@H]41)O2 | . | . | . | -
NC(Cc1nc2ccccc2[nH]1)c1ccc(Cl)cc1 (centres undefined) | - | 11µM | - | -
Cc1cc(/C=C2/C(=O)NC(=O)N(c3ccc(Br)cc3)C2=O)c(C)n1C | - | - | - | -
CCOP(=S)(OCC)Oc1cc(C)oc(=O)c1 | 30µM | - | - | 79µM
COc1ccc(-n2nc(C(=O)NCC(=O)N3CCC4(CC3)OCCO4)c3ccccc3c2=O)cc1Cl | - | 10µM | - | -
O=C(Cc1cccc(C(F)(F)F)c1)N1CCN(CC(=O)N2CCCC2)CC1 | - | - | - | -
CN1C(=O)N(C)C(=O)C2(Cc3c(nc4ccccn4c3=O)N3CCc4ccccc4C32)C1=O (centres undefined) | 17µM | - | - | -
O=C1NC(=O)C(=Cc2ccc3ccccc3c2)C(=O)N1 | 4.2µM | - | - | ?
CC(C)[C@H](NC(=O)[C@H](CCC(=O)O)NC(=O)[C@H](Cc1ccccc1)NC(=O)[C@@H](C)NC(=O)[C@@H](N)Cc1ccc(O)cc1)C(=O)N[C@H](C(=O)NCC(N)=O)C(C)C | . | . | . | -
O=c1[nH]c(O)c(/C=C2\C=Nc3ccc(OCc4ccccc4)cc32)c(=O)[nH]1 | 24µM | - | - | -
COC(=O)[C@]1(C)CC[C@@]2(C)CC[C@@]3(C)C4=CCc5c(cc(O)c(O)c5C)[C@]4(C)CC[C@@]3(C)C2C1 (some centres undefined) | . | . | . | 28µM
O=[N+]([O-])/C=C/c1c(Cl)cccc1Cl | 2.7µM | - | . | 20µM
Cc1ccc(N2C(=O)NC(=O)/C(=C\c3cc(C)n(-c4sc5c(c4C#N)CCCC5)c3C)C2=O)cc1 | 0.6µM | - | - | 45µM
O=C1C=CC(=O)c2c(O)cccc21 | . | . | . | 40µM
O=c1[nH]c(=S)[nH]c(O)c1CN1CCCCC1 | - | - | - | -
SMILES | PLK1 PBD inh | BRCA1 expr act | Tb PFK block | VDR inhibitor
O=C(O)Cc1cccnc1C(=O)O | . | . | . | -
c1cc[n+]2c(c1)-c1cccc[n+]1CC2 | . | . | . | -
CCS(=O)(=O)Nc1ccc(C2=NN(C(=O)c3ccco3)C(c3ccc(Cl)o3)C2)cc1 (centres undefined) | - | - | - | ?
COc1ccc(CC2NC[C@H](O)[C@H]2OC(C)=O)cc1 (some centres undefined) | . | . | . | -
c1cc2cc(c1)C[n+]1ccc(c3ccccc31)NCc1ccc(cc1)CNc1cc[n+](c3ccccc13)C2 | . | . | . | -
O=C(c1ccc(Cl)cc1)N1CCC2(CC1)OCCO2 | - | - | - | -
O=C(CCN1CCN(CCO)CC1)N1c2ccccc2Sc2ccc(C(F)(F)F)cc21 | 27µM | - | - | ?
COC(=O)Cn1cc(C=C2C(=O)NC(=O)NC2=O)c2ccccc21 | ? | - | - | -
Cc1cc(Cc2c(O)[nH]c(=S)[nH]c2=O)ccc1OC(C)C | 27µM | - | - | 79µM
S=C(c1ccc(Cl)cc1)N1CCOCC1 | 28µM | - | - | ?
CC(C)C[C@H](NC(=O)[C@H](CC(C)C)NC(=O)[C@H](Cc1ccccc1)NC(=O)[C@@H](N)Cc1ccc(O)cc1)C(=O)N[C@@H](CCCN=C(N)N)C(=O)N[C@@H](CC(N)=O)C(=O)N1CCC[C@H]1C(=O)O | . | . | . | -
c1ccc2c(c1)OC[C@@H](C1=NCCN1)O2 | . | . | . | -
Cc1[nH]c(=S)c(C#N)c2c1CCCC2 | 27µM | - | ? | ?
CC(C)CC1C(=O)N2CCC[C@H]2[C@]2(O)O[C@](NC(=O)[C@@H]3C=C4c5cccc6[nH]c(Br)c(c56)C[C@H]4N(C)C3)(C(C)C)C(=O)N12 (some centres undefined) | . | - | . | -
CCOC(=O)c1c(-n2c(C)cc(/C=C3/C(=O)NC(=O)N(CC)C3=O)c2C)sc2c1CCCC2 | ? | - | . | -
CCn1cc(C=C2C(=O)NC(=O)NC2=O)c2ccccc21 | - | - | - | -
CCCCn1c(O)c(/C=C2\C=Nc3ccccc32)c(=O)[nH]c1=O | - | - | ? | -
CN(C)C1CSSSC1 | . | . | . | -
O=C1NC(=O)C(=Cc2ccc(Oc3ccc([N+](=O)[O-])cc3)cc2)C(=O)N1 | 3µM | - | - | 32µM
C/C(=N\NC(=S)Nc1ccccc1)c1c(O)n(C)c(=O)n(C)c1=O | 21µM | - | - | ?
CCOP(=S)(OCC)Oc1cc(C)oc(=O)c1Cl | 4.7µM | - | - | 28µM
CC/C(=N\Nc1ccccc1)c1c(O)n(C)c(=O)n(C)c1=O | - | - | - | -
Cc1c(C)c2ccc(OCC(=O)N3CCN(Cc4ccccc4)CC3)cc2oc1=O | - | - | - | -
CCOP(=O)(OCC)Oc1ccc2ccc(=O)oc2c1 | . | . | . | -
C[C@H]1CO1 | . | . | . | -
SMILES | PLK1 PBD inh | BRCA1 expr act | Tb PFK block | VDR inhibitor
CCOP(=O)(OCC)O/C(=C/Cl)c1ccc(Cl)cc1Cl | . | . | . | -
Ic1c(C2=CCCCC2)[se]c2ccccc12 | . | . | . | -
Cc1c(Cc2ccccc2)c(=O)oc2cc(OCc3ccc(C(=O)O)cc3)ccc12 | 21µM | - | - | -
Cc1ccc2cc3c(ccc4ccccc43)c3c2c1CC3 | . | . | . | -
CC(C)COc1ccc(Cc2c(O)[nH]c(=S)[nH]c2=O)cc1 | 27µM | - | - | -
CCCC(Cn1cncn1)c1ccc(Cl)cc1Cl (centres undefined) | . | . | . | -
c1ccc([Se]c2c(-c3ccccc3)[se]c3ccccc23)cc1 | . | . | . | 63µM
CC(=O)[O][Hg][c]1ccccc1 | . | . | . | 1.8µM
Cc1cccc(OCCn2c(=O)oc3ccc(C)cc32)c1 | - | 8.9µM | - | -
